Pol eta inh-1: DNA polymerase eta (human) inhibition; recombinant Pol eta, fluorescent DNA replication assay; Q9Y253; Potency, µM (series often up to 114 µM), without a hit: top-dose activity change, negative = inhibition, hits mostly inhibitors; actives 1.2% (n = 390,000); AID 588591; further: on the % scale 0 is the no-effect control and ±100 the full control effect
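Fluorescent replication assay: 50 nM final substrate added after a 15 min room-temperature compound preincubation with 10 nM enzyme. Signal taken at 0 min and again at 10 min.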
WRN helicase inh-1: blocks human WRN helicase; Q14191; WRN helicase unwinding, fluorescent forked duplex, kinetic; Potency, µM (top dose mostly 114 µM), inactives show top-dose activity change, negative = inhibition, hits mostly inhibitors; actives 0.46% (n = 360,000); further: on the % scale 0 is the no-effect control and ±100 the full control effect; nearly all actives have a fitted effect of over 55% in size
Target sequence (Q14191 whole entry, looked up): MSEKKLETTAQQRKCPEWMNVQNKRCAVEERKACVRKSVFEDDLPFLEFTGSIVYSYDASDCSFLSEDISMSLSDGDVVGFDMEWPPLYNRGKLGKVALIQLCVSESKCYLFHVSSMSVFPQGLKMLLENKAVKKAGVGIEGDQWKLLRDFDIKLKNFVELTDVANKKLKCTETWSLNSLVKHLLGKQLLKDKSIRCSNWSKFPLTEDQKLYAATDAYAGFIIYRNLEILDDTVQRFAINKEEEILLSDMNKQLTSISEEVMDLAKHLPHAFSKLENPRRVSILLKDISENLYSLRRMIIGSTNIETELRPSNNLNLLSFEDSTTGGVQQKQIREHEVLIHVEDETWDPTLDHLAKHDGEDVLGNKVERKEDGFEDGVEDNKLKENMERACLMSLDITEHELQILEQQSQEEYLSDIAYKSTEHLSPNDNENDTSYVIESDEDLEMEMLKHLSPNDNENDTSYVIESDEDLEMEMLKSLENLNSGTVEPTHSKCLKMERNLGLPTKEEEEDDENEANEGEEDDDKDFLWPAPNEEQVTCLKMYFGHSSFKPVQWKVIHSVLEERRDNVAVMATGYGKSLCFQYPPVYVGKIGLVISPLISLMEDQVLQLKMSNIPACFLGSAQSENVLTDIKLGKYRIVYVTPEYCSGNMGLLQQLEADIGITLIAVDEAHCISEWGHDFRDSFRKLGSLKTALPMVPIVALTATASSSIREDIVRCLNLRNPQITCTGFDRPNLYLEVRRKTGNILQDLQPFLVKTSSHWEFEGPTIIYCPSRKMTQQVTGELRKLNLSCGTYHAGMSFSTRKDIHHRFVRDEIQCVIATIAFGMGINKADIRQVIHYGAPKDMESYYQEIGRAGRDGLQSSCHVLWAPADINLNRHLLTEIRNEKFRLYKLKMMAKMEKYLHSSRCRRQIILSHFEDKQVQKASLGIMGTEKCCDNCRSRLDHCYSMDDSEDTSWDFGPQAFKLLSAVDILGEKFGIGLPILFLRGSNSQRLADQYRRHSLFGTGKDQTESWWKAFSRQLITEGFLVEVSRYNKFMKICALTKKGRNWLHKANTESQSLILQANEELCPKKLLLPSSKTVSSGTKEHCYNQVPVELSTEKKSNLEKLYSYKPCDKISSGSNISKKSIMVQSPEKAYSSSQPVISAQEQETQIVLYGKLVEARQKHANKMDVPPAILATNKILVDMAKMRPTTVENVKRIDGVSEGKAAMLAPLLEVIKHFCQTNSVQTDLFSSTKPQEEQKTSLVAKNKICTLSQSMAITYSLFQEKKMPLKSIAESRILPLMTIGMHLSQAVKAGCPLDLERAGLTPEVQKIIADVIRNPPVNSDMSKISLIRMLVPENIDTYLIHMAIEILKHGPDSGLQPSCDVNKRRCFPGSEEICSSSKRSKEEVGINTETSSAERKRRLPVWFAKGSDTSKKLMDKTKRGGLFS
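WRN at 20 nM final preincubated with compound 15 min at room temperature; reaction started with 100 nM fluorophore/quencher forked duplex oligonucleotide and 2 mM ATP final. Unwinding followed kinetically by red fluorescence (ex 525, em 598 nm).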
POLI inh: inhibitors of human DNA polymerase iota; Q9UNA4; Pol iota fluorescent replication assay, 10 min; Potency, µM (doses to about 115 µM), inactives show at the highest dose activity, negative = inhibition, hits mostly inhibitors; actives 1% (n = 390,000); AID 588590
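Fluorescent replication assay read twice, at 0 min and 10 min after adding 50 nM (final) substrate. Enzyme (10 nM) and compounds were first incubated 15 min at room temperature; enzyme-free buffer wells were negative controls.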
Pol kappa inh-1: DNA polymerase kappa (human) inhibition; Q9UBT6; purified Pol kappa, fluorescent DNA synthesis assay, 10 min; Potency, µM (doses to about 107 µM), without a hit: top-dose activity, negative = inhibition, most hits filed as inhibitors; actives 0.53% (n = 400,000); AID 588579; further: on the % scale 0 is the no-effect control and ±100 the full control effect
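Fluorescent qHTS in 1536-well format: enzyme (10 nM) and compound sat 15 min at room temperature before 50 nM substrate (final) was added. Signal taken at 0 and 10 min; no-enzyme buffer wells were negative controls.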
POLB inh: DNA polymerase beta (human) inhibition; actives 1.3% (n = 340,000); Pol beta primer extension/strand displacement, fluorescence kinetic; P06746; Potency, µM (titrated, usually from 114 µM), for the others: top-dose activity change, negative = inhibition, most hits filed as inhibitors; further: on the % scale 0 is the no-effect control and ±100 the full control effect
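Homogeneous kinetic assay of primer extension and strand displacement by 10 nM Pol beta, preincubated 15 min at room temperature with compound before 50 nM substrate (final) was added. Read at 0 and 10 min; four-parameter Hill fit.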
Pol kappa inh-2: Pol kappa (human) inhibition, cherry-pick confirmation | actives 76% (n = 920) | Potency, µM, hits mostly inhibitors | AID 720501 | purified Pol-kappa, fluorescent strand-displacement substrate | shares compounds with Pol eta inh-1
Pol eta inh-2: confirmation of human DNA polymerase eta inhibitors | shares compounds with Pol eta inh-1 | Pol eta primer extension, TAMRA/BHQ fluorescence, 10 min | Potency, µM, usual class: inhibitors | actives 64% (n = 2,600)
WRN helicase inh-2: confirmation of human WRN helicase inhibitors; Potency, µM (titrated, usually from 57.1 µM), inactives show at the top dose activity, negative = inhibition, most hits filed as inhibitors; WRN helicase DNA unwinding, fluorescence kinetic; AID 720497; actives 63% (n = 610); shares compounds with WRN helicase inh-1; further: nearly all actives have a fitted effect of over 65% in size
TO displacement: DNA binding via thiazole orange displacement; actives 10% (n = 610); AID 720499; shares compounds with WRN helicase inh-1; thiazole orange DNA binding displacement, fluorescence; Potency, µM (doses to about 57.1 µM), without a hit: at the top dose activity change, negative = inhibition, hits mostly inhibitors;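 further: drop in dye fluorescence marks compound binding to DNA; on the % scale 0 is the no-effect control and ±100 the full control effect; nearly all actives have a fitted effect of over 60% in size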
BLM counter: counter-screen for WRN helicase inhibitors: human BLM helicase inhibition | Recombinant BLM helicase DNA unwinding, red fluorescence | actives 60% (n = 610) | shares compounds with WRN helicase inh-1 | Potency, µM (titrated, usually from 57.1 µM), inactives show at the top dose activity change, negative = inhibition, usual class: inhibitors; further: nearly all actives have a fitted effect of over 60% in size
Active calls of the source: *; ? = inconclusive; · = no result shown; [ ] = remark or other dose. Sampled rows, rich in hits. Any-hit rate of the full collection: about 2.3%. The call rests on the fitted dose curve; in most records, active means well fitted curve in the direction sought with a large enough effect; inconclusive means small, poorly fitted or top-dose-only effect, or another doubt; inactive means no such curve, though single readings can be large; an effect the other way counts as inactive or inconclusive. Potency means the concentration at half of the fitted maximal effect.

SMILES	Pol eta inh-1	WRN helicase inh-1	POLI inh	Pol kappa inh-1	POLB inh	Pol eta inh-2	WRN helicase inh-2	TO displacement	BLM counter	others
Cc1csc(N2CCN(c3cc4c(cc3Cl)nc(-c3ccncc3)n4CCCN3CCCC3)CC2)n1	-15%	-11%	2%	-6%	12%	·	·	·	·
O=C(O)c1cccc(N2C(=O)C=CC2=O)c1	20µM*	-25%[11.6 µM]	·	·	·	54*	·	·	·
O=c1[nH]c(Nc2nc3ccccc3o2)nc2c1CCCC2	-1%	-17%[57.1 µM]	6%	-6%	2%	·	·	·	·
C[C@@H]1CC2[C@@H]3C[C@H](F)C4=CC(=O)C(Cl)=C[C@]4(C)[C@@]3(F)[C@H](O)C[C@]2(C)[C@@]1(O)C(=O)CO (some centres undefined)	·	·	·	7%[19.4 µM]	·	·	·	·	·
CCCN(CCC)C(=O)Cn1c(SCc2cccc(F)c2)nc2cccnc21	-11%	·	26%	-14%	-16%	·	·	·	·
O=C1NN(c2ccccc2)C(=O)/C1=C\c1coc2ccc(O)cc2c1=O	?	?	?	?	?	?	-22%	-11%	?
CCc1ccc(NC(=O)c2ccc(Cn3nc(N4CCN(c5ccccc5)CC4)ccc3=O)o2)cc1	20µM*	·	?	-27%	?	?	·	·	·	Pol kappa inh-2=?
O=C(N/N=C1/C(=O)c2cccc3cccc1c23)c1ccc(Cl)cc1	8.9µM*	16µM*	49%	-42%	?	?	6.1µM*	19µM*	2.2µM*
CC(C)CN(CC(C)C)c1ccc(/C=C/c2ccnc3ccccc23)cc1	·	·	18%	1%	·	·	·	·	·
COc1ccc(-c2cn3cccnc3n2)cc1NC(=O)Nc1cc(C)ccc1C	79µM*	·	?	-13%	-15%	?	15µM*	-8%	6.8µM*	Pol kappa inh-2=15*
O=C(/C=C/c1cccc2ccccc12)c1ccncc1	?	?	-1%	-3%	7%	·	-17%	-11%	-14%
CCC(=O)c1ccc(CCCCCC(=O)O)s1	8.9µM*	?	?	?	35µM*	38*	22µM*	3%	22µM*
CCCCNC(=O)C1c2ccccc2Oc2ccccc21	4%	-4%	17%	0%	7%	·	·	·	·
CC(=O)Nc1nonc1-c1nnc(SCC(=O)N(C)c2ccccc2)n1C	-16%	·	35%	-10%	32%	·	·	·	·
CCOc1ccccc1N1CCN(CC(=O)N(C2CCCC2)C2CCS(=O)(=O)C2)CC1 (centres undefined)	-10%	9%	-17%	-12%	·	·	·	·	·
COCCCCOc1cc2nc(N3CCCN(C)CC3)nc(NC3CCN(C)CC3)c2cc1OC	·	·	24%	-3%	·	·	·	·	·
Cc1cccc(-n2c(C)cc(C(=O)C(=O)Nc3nncs3)c2C)c1	50µM*	·	46%	-5%	-1%	?	·	·	·	Pol kappa inh-2=?
COc1cc([N+](=O)[O-])cc(/C=C2/SC(=S)N(Cc3ccccc3)C2=O)c1O	?	2.7µM*	14µM*	-20%	18µM*	43*	7.6µM*	14µM*	5.4µM*	Pol kappa inh-2=19*
C/C=C/c1ccc(OCCCNC(C)CC)c(OC)c1 (centres undefined)	7%	?	9%	0%	0%	·	2%	-2%	3%
O=C(CC1C(=O)N(c2ccccc2)C(=O)N1Cc1ccc(F)cc1)Nc1cccc(F)c1 (centres undefined)	-4%	·	18%	-13%	3%	·	·	·	·
NS(=O)(=O)c1ccc(N=C2C(=O)Nc3ccccc32)cc1	-7%	-7%	29%	1%	21%	·	·	·	·
O=[N+]([O-])c1cccc(-c2ccc(/C=N/NC(=S)Nc3ccccc3)o2)c1	-14%	-20%	-6%	2%	11%	·	·	·	·
CC(=O)Oc1cc(C(=O)OCC(=O)N2CCc3ccccc3C2)cc(OC(C)=O)c1OC(C)=O	7.1µM*	18µM*	?	40µM*	·	?	27µM*	-5%	22µM*	Pol kappa inh-2=17*
O=C(Nc1nncs1)c1cc(-c2ccco2)nc2ccccc12	14µM*	32µM*	?	?	·	76*	?	-9%	?	Pol kappa inh-2=?
O=c1[nH]n2c(=O)c3c([nH]c2c1N=Nc1cccc(Cl)c1)CCCC3	?	?	1%	-15%	?	76*	·	·	·
SMILES	Pol eta inh-1	WRN helicase inh-1	POLI inh	Pol kappa inh-1	POLB inh	Pol eta inh-2	WRN helicase inh-2	TO displacement	BLM counter	others
COc1cc(/C=C(\C#N)c2nc3ccc(C)cc3[nH]2)cc([N+](=O)[O-])c1O	22µM*	?	?	-42%	45µM*	76*	22µM*	11µM*	12µM*	Pol kappa inh-2=24*
C=CCn1c(SCC(=O)c2ccc(O)c(O)c2)nnc1-c1cccc(C)c1	16µM*	20µM*	79µM*	45µM*	·	?	8.6µM*	-9%	?
CC1C=CC(C)C(C(=O)O)C1C(=O)O (centres undefined)	2.5µM*	?	?	40µM*	5.6µM*	5.4*	14µM*	38%	4.8µM*
COc1cccc(C(=O)Nc2cccc(C(=O)NC3=NN(c4c(Cl)cc(Cl)cc4Cl)C(=O)C3)c2)c1	40µM*	?	?	22µM*	14µM*	76*	?	?	?
CSc1cc2c(s1)c1cnn(Cc3cccc(N)c3)c(=O)c1n2C	·	·	·	·	·	·	-12%	-8%	?
O=C(O)/C=C/C(=O)c1ccc2c(c1)CCc1ccccc1-2	35µM*	1.5µM*	1.6µM*	-15%	·	?	?	-10%	19µM*
Cc1cc(O)c(Oc2cc(C)cc(O)c2O)c(O)c1	22µM*	28µM*	40µM*	22µM*	3.5µM*	38*	19µM*	-7%	22µM*
COc1ccc(NC(=O)C2CCCN(c3nnc(C)c4c(C)n(-c5ccccc5)nc34)C2)cc1Cl (centres undefined)	35µM*	·	-30%	?	71µM*	?	·	·	·	Pol kappa inh-2=17*
Cc1ccc(CN2[C@H](C)[C@H](c3ccccc3)OCCS2(=O)=O)cc1	·	·	-16%	-15%	·	·	·	·	·
